# Screening results from PubChem BioAssay.
# In the library only some 21% were active in any assay of this set; here they are far more common.
# TDP1 cell noCPT = qHTS for Inhibitors of human tyrosyl-DNA phosphodiesterase 1 (TDP1): qHTS in cells in absence of CPT. AID 686978, 2013. hit rate 15% among 420,000. Potency, µM (titrated, usually from 46.2 µM), most hits filed as inhibitors. DT40 Tdp1-/- hTDP1 cells, no CPT, ATP luminescence, 48 h; note: nearly all actives have a fitted effect of over 55% in size
#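 Growth of hTDP1-complemented DT40 Tdp1-knockout cells is measured by ATP luminescence after at least 48 hr compound exposure at 37 °C, with DMSO substituting for the 20 nM CPT used in the parallel screen.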
# D3 antag = D3 dopamine receptor (human) antagonism; P35462; D3R cells, DiscoveRx beta-arrestin luminescence, antagonist mode; stronger effect = lower value; max response, negative = inhibition, %; hit rate 2.5% among 360,000; AID 652054; in the data active = max response below about -50%; inconclusive = no clear call, values can overlap the other calls
# Target sequence (P35462 whole entry, looked up): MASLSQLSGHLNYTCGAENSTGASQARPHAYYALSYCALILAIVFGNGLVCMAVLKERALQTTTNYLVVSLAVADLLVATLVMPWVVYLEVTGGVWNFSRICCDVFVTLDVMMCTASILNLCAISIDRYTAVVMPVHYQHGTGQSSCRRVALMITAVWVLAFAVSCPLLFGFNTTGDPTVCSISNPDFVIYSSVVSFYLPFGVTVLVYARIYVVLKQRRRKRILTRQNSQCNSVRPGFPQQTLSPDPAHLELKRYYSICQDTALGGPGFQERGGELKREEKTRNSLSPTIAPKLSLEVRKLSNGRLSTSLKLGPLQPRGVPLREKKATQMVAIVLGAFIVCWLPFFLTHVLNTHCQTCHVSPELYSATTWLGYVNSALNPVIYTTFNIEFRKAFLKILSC
#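 Cells expressing the human receptor were seeded at 1500 cells/well, incubated overnight at 37 degrees C in 5% CO2, then exposed to library compounds with dopamine controls for 90 minutes at 37 degrees C before luminescent detection.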
# ClpP mod = qHTS Assay for Activators of ClpP; purified B. subtilis ClpP, FRET peptide cleavage, 20 min; Potency, µM (top dose mostly 57.5 µM); hit rate 1.9% among 340,000; AID 651965, 2013; active = well fitted falling curve with a large enough effect; inconclusive = small, poorly fitted or top-dose-only effect; inactive = no such curve, though single readings can be large or run the other way; note: the source files actives as falling curves though it sought activators and does not explain the sign; nearly all actives have a fitted effect of over 65% in size
# Target sequence (P80244 whole entry, looked up): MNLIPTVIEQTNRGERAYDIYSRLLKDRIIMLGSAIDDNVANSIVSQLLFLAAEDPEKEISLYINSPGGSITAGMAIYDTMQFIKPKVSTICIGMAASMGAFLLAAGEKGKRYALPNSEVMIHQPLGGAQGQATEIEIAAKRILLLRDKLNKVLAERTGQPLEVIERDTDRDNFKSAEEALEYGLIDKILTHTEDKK
#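 FRET quenching reversal measured ClpP activation: 10 microg/mL B. subtilis ClpP at pH 8 with the FRET-FV decapeptide, read at 430 nm after 320 nm excitation. The 20-min minus 0-min signal was scaled between DMSO/no-enzyme wells and ADEP (5.8 microM final).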
# IL-1B inflam inh = inflammasome signaling inhibition, IL-1 beta readout. THP-1 LPS/ATP IL-1B secretion, AlphaLISA, 16 h; stronger effect = lower value. AID 743279. hit rate 4.7% among 360,000. activity change, % at 57.5 µM; in the data active = activity change below about -50%; inconclusive = mostly about -30% to -49%
#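 Secreted IL-1B measured by AlphaLISA bead assay after 16 h compound exposure of THP-1 cells; compounds (final up to 57.5 uM) added 1 h before LPS (250 ng/mL) and ATP (1.25 mM) stimulation; lower signal means less secretion.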
# DRD3 agonist = activates the human D3 dopamine receptor. D3R DiscoveRx beta-arrestin cells, luminescence, 90 min. hit rate 0.58% among 410,000. max activation, %. P35462; in the data active = max activation above about 30%
#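 Agonist mode: compounds and dopamine controls were applied to plated cells for 90 min at 37 degrees C after an overnight attachment at 1500 cells/well. Luminescent read-out followed 30 - 60 minutes at room temperature with DiscoveRx detection reagent.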
# DT40 TDP1 CPT = DT40-hTDP1 cell growth loss with CPT; Potency, µM (top dose mostly 46.2 µM), usual class: inhibitors; hit rate 12% among 420,000; chicken DT40 Tdp1-/-;hTDP1 cells + 20 nM CPT, ATP luminescence, 48 h; AID 686979; note: nearly all actives have a fitted effect of over 55% in size
#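 Chicken DT40 Tdp1-/- cells complemented with human TDP1, 400 cells/well, exposed to compounds plus 20 nM camptothecin for at least 48 h at 37 C; viability read as ATP content by CellTiter-Glo luminescence.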
# Hits are given with their value; n = inactive; u = inconclusive; x = no result given. Unless noted, calls come from the whole dose curve; as a rule, active = well fitted inhibition curve with a large enough effect; inconclusive = small, poorly fitted or top-dose-only effect; inactive = flat fitted curve, though single readings scatter.
SMILES,TDP1 cell noCPT,D3 antag,ClpP mod,IL-1B inflam inh,DRD3 agonist,DT40 TDP1 CPT
C=CCn1c(=O)/c(=C\c2ccsc2)s/c1=C(/C#N)C(=O)NCCN1CCOCC1,u,n,n,u,n,u
Cc1ccc(-c2nn3c(=O)cc(CN4CCN(C(=O)/C=C/c5ccccc5)CC4)nc3s2)cc1,n,x,n,x,n,n
Cn1c(=O)c2c(SCC(=O)Nc3ccccc3F)nc(C3CC3)nc2n(C)c1=O,u,n,n,n,n,u
CC(=O)c1cccc(NC(=O)C2Cc3c(-c4ccccc4)ccnc3O2)c1 (stereo not drawn),13µM,n,n,n,n,21µM
COc1ccc2[nH]c3nc(SCc4nnc(-c5ccc(C)cc5)o4)nnc3c2c1,16µM,n,n,n,n,26µM
CCCCNS(=O)(=O)NC(=O)C1=C(N2CCCC2)COC1=O,n,n,n,n,n,n
O=c1c(C=NCC2CCCO2)c(-c2ccccc2)[nH]n1-c1ccc([N+](=O)[O-])cc1 (stereo not drawn),u,n,x,n,n,u
COc1cccc(CNC(=O)c2cc(C3CC3)nc3c2cnn3C(C)C)c1,u,n,n,-53,n,u
COc1ccccc1N1CCN(C(=O)CCNS(=O)(=O)c2cc(Br)cnc2N)CC1,u,n,n,n,n,18µM
CCCCNc1c(-c2cc3ccccc3o2)nc2nc(C)cc(C)n12,23.1µM,n,n,n,n,u
N#Cc1ccc(OS(=O)(=O)c2ccc(-c3ccon3)s2)cc1,u,n,n,u,n,11.6µM
CC(C)(C)NC(=O)C(c1ccnc2ccccc12)n1c(=O)c(-c2ccccc2)nc2ccccc21 (stereo not drawn),n,n,n,n,n,n
O=C(COC(=O)CNC(=O)c1ccccc1F)Nc1ncc(Cl)cc1Cl,n,n,n,n,n,n
Fc1ccccc1CCNc1c2c(nc3ncnn13)CCCC2,5.2µM,n,x,n,n,9.2µM
COc1cc(C(=O)NCCC(=O)NCc2c(F)cc(F)cc2F)cc(OC)c1OC,n,n,n,n,n,n
CCCS(=O)(=O)NCCc1sc2nc(-c3ccc(F)cc3)nn2c1C,14.6µM,x,n,x,n,20.6µM
O=C(C[n+]1cc(-c2ccccc2)n2c1CCCCC2)c1ccc(Cl)cc1,16.4µM,n,x,-76.0,n,20.6µM
COc1ccccc1C(=O)N(CCC1CCCN1C)c1nc2ccccc2s1 (stereo not drawn),u,n,x,-78,n,n
Cc1ccc(CNC(=O)c2ccc3c(c2)nc(C)n3-c2cc(C)cc(C)c2)cc1,u,x,n,x,n,u
Cc1cc(C(C)(C)C)ccc1OCCCCN1CCCC1,u,n,n,n,n,u
CCc1c(C)c2c(C)nn(-c3ccccc3)c2[nH]c1=O,n,n,u,n,n,n
Oc1ccc(/C=N/Nc2ccc3ccccc3c2)c(O)c1,n,n,n,n,n,n
CC1CCCN(C(=O)c2cc3c(-c4ccc(Cl)cc4)nn(C)c3s2)C1 (stereo not drawn),u,n,n,n,n,u
C/C(=N\NC(=O)C1(C)CC1(Br)Br)c1ccc(NC(=O)C2CCC2)cc1 (stereo not drawn),u,n,n,n,n,18µM
CCOc1cccc(C2C=C(c3ccc4c(c3)OCO4)NC(c3ccccc3Cl)N2)c1O (stereo not drawn),11µM,x,n,x,x,u
SMILES,TDP1 cell noCPT,D3 antag,ClpP mod,IL-1B inflam inh,DRD3 agonist,DT40 TDP1 CPT
Cc1ccc(OCCOCCN2CCCC2)c(Br)c1,u,u,n,u,n,u
COc1ccc(OCC(O)CN2CCN(CC(O)COc3ccc(OC)cc3)CC2)cc1 (stereo not drawn),n,n,n,n,n,n
COc1c(Br)cc(Br)cc1/C=C1/C(=O)N=C(N)N1C,n,n,x,-53.6,n,n
Cc1ccc(NC(=O)c2ccc([N+](=O)[O-])o2)cc1S(=O)(=O)N1CCOCC1,4.6µM,n,x,-94,n,5.2µM
Cc1nn(-c2ccc(F)cc2)c2nc(N)c(C#N)c(-c3ccc(O)c(O)c3)c12,23µM,n,n,n,n,16µM
CC1CCCC(C)N1NC(=S)Nc1ccc(OC(F)F)cc1 (stereo not drawn),u,n,n,n,n,20.6µM
COc1ccc(C(=O)Nc2ccc(N3CCN(C)CC3)cc2)cc1[N+](=O)[O-],n,n,n,n,n,n
O=C(CNC1CCN(Cc2ccccc2)CC1)Nc1ccc(S(=O)(=O)N2CCCCC2)cc1,u,-82,n,n,n,u
COc1cccc(CN2C(=O)NC(C)(C3CCN(Cc4cnn(C)c4C)CC3)C2=O)c1OC (stereo not drawn),n,x,x,x,x,n
O=C(NCCOCCO)C(=O)Nc1c2c(nn1-c1ccc(F)cc1)CSC2,n,x,n,x,n,n
CCCCCCC(=O)Nc1nc(C)c(-c2csc(Nc3cc(OC)ccc3OC)n2)s1,18.4µM,n,n,n,n,u
COc1ccc(C(=O)c2ccccc2)cc1,n,n,x,n,n,n
CCNc1nc(NC(C)C)nc(-c2ccncc2)n1,n,n,n,n,n,n
COc1cc2ccccc2cc1C(=O)N1CCN(c2nc3c(C)cc(C)cc3s2)CC1,18µM,x,n,x,n,u
N#CCCN1CCN(C2=NC(=O)/C(=C\c3cccs3)S2)CC1,n,n,n,n,n,n
CCc1ccc2cc(F)cc(F)c2n1,n,n,n,n,n,n
CN1OC[C@@H]2CN(C(=S)NCCc3ccccc3)[C@H](c3ccc(N4CCCCC4)cc3)C[C@@H]21,u,n,n,n,n,16.4µM
O=S1(=O)c2ccc(Br)cc2N2CCC[C@@H]2CN1Cc1ccc(Cl)cc1,u,u,n,n,n,u
Cc1nc(N2CCN(S(=O)(=O)c3ccccc3)CC2)c2cc(-c3ccccc3)sc2n1,u,u,28µM,n,n,15µM
Cc1ccc(CN(Cc2cc3cc4c(cc3[nH]c2=O)OCCO4)Cc2nnnn2Cc2ccco2)cc1,u,n,32µM,u,n,u
COc1cccc(/C=N/Nc2ncnc3scc(-c4ccccc4)c23)c1OC,18µM,n,n,-67,36,u
